Source: PMC5540273 (PLoS ONE, 2017)

Experiments:
Conditions in all cases: concentration: 1 μM,replicates: in singlicate; n = 1
BMX = system: BMX
BRAF = system: BRAF
BRK = system: T1, BRK
T1 construct: gene PTK6

BRSK1 = system: BRSK1
BRSK2 = system: BRSK2
BTK = system: BTK
BUB1 = system: BUB1
CAMK1B = system: CAMK1B
CAMK1D = system: CAMK1D
CAMK1G = system: CAMK1G
CAMK1 = system: CAMK1
CAMK2A = system: CAMK2A
CAMK2B = system: CAMK2B
CAMK2D = system: CAMK2D
CAMK2G = system: CAMK2G
CAMK4 = system: CAMK4
CAMKK1 = system: CAMKK1
CAMKK2 = system: CAMKK2
CASK = system: CASK
CDC2L1 = system: T2, CDC2L1
T2 construct: gene CDK11B
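Also: KINOMEscan kinase panel screen.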

Row | SMILES | %Inh (BMX) [%] | %Inh (BRAF) [%] | %Inh (BRK) [%] | %Inh (BRSK1) [%] | %Inh (BRSK2) [%] | %Inh (BTK) [%] | %Inh (BUB1) [%] | %Inh (CAMK1B) [%] | %Inh (CAMK1D) [%] | %Inh (CAMK1G) [%] | %Inh (CAMK1) [%] | %Inh (CAMK2A) [%] | %Inh (CAMK2B) [%] | %Inh (CAMK2D) [%] | %Inh (CAMK2G) [%] | %Inh (CAMK4) [%] | %Inh (CAMKK1) [%] | %Inh (CAMKK2) [%] | %Inh (CASK) [%] | %Inh (CDC2L1) [%]
1 | NC(=O)c1cc(-c2ccccc2)cc2c(C3CCNCC3)c[nH]c12 [GSK301362] | 5 | 3 | 16 | 20 | 18 | 0 | 8 | 87 | 69 | 18 | 30 | 0 | 0 | 23 | 19 | 0 | 0 | 4 | 18 | 0
2 | CCN(CC)CCCCNc1ncc2cc(-c3c(Cl)cccc3Cl)c(NC(=O)NC(C)(C)C)nc2n1 | 43 | 97.8 | 95.9 | 13 | 10 | 65 | 17 | 7 | 16 | 12 | 9 | 0 | 0 | 9 | 20 | 20 | 15 | 23 | 0 | 0
3 | CN(C)CC(O)COc1ccc(Nc2nccc(-c3cnn4nc(N5CCOCC5)ccc34)n2)cc1 (stereo not shown) [GW767488] | 3 | 3 | 0 | 3 | 33 | 22 | 76 | 49 | 37 | 38 | 31 | 25 | 25 | 32 | 46 | 0 | 62 | 51 | 19 | 20
4 | CC(C)N1C(=O)Cc2cc(Nc3ncc(C(F)(F)F)c(NCc4cccc(S(C)(=O)=O)c4)n3)ccc21 | 11 | 0 | 0 | 0 | 0 | 0 | 26 | 3 | 0 | 0 | 0 | 22 | 14 | 5 | 0 | 0 | 2 | 23 | 0 | 0
5 | CNC(=O)c1ccccc1Sc1ccc2c(/C=C/c3ccccn3)n[nH]c2c1 | 0 | 15 | 5 | 34 | 24 | 0 | 53 | 37 | 11 | 2 | 9 | 26 | 24 | 3 | 12 | 0 | 16 |  | 36 | 0
6 | Nc1nc(Nc2ccccc2)cc(-c2ccc3c(N)n[nH]c3c2)n1 [GSK2225749] | 12 | 0 | 0 | 0 | 20 | 6 | 90 | 29 | 11 | 0 | 3 | 0 | 0 | 0 | 0 | 0 | 0 | 0 | 0 | 0
7 | Cl.Oc1cc(-c2nc(-c3ccccc3)[nH]c2-c2ccncc2)ccc1Cl [SB-386023] | 0 |  | 31 | 0 | 1 | 0 | 92.5 | 0 | 27 | 74 | 0 | 0 | 0 | 0 | 0 | 0 | 0 | 4 | 10 | 0
8 | Cc1ccc(-n2nc(C(C)(C)C)cc2NC(=O)Nc2ccc(OCCN3CCOCC3)c3ccccc23)cc1 [GW839464] | 4 |  | 4 | 6 | 0 | 0 | 0 | 0 | 4 | 6 | 4 | 13 | 13 | 11 | 3 | 16 | 12 | 0 | 14 | 0
